Data on 93 molecules can be found in PubChem BioAssay AID463173 (ICCB-Longwood Screening Facility, Harvard Medical School, 2010).

The whole screen tested about 52,000 compounds, of which about 4,300 (8.3%) were called active. This excerpt belongs to a sample that is enriched for actives. Unmarked numbers belong to inactive results. Cut-off read from the data, not from the text of the source: active = survival mostly below about 52% (no sharp cut-off); inactive = mostly above about 56%.

The test has as its system DeltatarO mutant. As to the kind of experiment: growth inhibition of S. aureus wild type versus tarO mutant, primary screen, teichoic acid synthesis inhibitors, RN4220, OD600 (AID 463173). The settings on record: OD600, 18 h, hits give low values, screened at 18.75 µg/mL (by protocol).
For the molecule `CC1CCN(S(=O)(=O)c2ccc3c(ccn3CC(=O)NCc3ccc(N(C)C)cc3)c2)CC1`, the survival was 77%.
The value for `Cc1cccc(-n2ncc(C(=O)N3CCN(C(=O)c4ccco4)CC3)c2C2CCN(C(=O)OC(C)(C)C)CC2)c1` was 62%.
In the case of `Cc1cccc(-n2ncc3c(N4CCN(CCO)CC4)ncnc32)c1`, the survival is 83%.
Regarding `Cc1ccc(C)c(CN2C(=O)CSc3ccc(C(=O)NCc4ccc(F)cc4)cc32)c1`, the survival was 46% (active).
Turning to `COC(=O)C1=C(c2ccccc2)c2ccccc2S(=O)(=O)N1CC(=O)Nc1ccc(F)c(F)c1`, the survival is 40%.
Take `N#Cc1nc(/C=C/c2ccc(F)cc2)oc1N1CCCCC1`: the survival was 93%.
As to `Cc1ccc(C)c(NC(=O)c2ccc3c(c2)CCN3S(C)(=O)=O)c1`, the survival is 105%.
The same measure for `COC(=O)c1ccc(NC(=O)CCc2c(C)nc3c(c(C)nn3C(C)(C)C)c2C)cc1`: 59%; for `COc1cccc(CNC(=O)Cn2c(=O)oc3cc(S(=O)(=O)N4CCCC4)ccc32)c1`: 122%; for `COc1ccc(OC)c(NC(=O)CCn2cccn2)c1`: 47% (active).
As for `CCCSc1nc(-c2ccc(OC)cc2)cc(-c2ccccc2OC)c1C#N`, the survival was 64%.
As to `Cc1noc(C)c1S(=O)(=O)N(CC(=O)Nc1ccc(C(F)(F)F)cc1)c1ccc(C(C)C)cc1`, the survival is 55%.
Turning to `O=C(CNC(=O)c1ccc(F)cc1)OCc1cc(=O)n2nc(C3CC3)sc2n1`, the survival was 81%.
Regarding `Cc1ccccc1C(=O)Nc1ccc(S(=O)(=O)N2CCC(c3nc4ccccc4s3)CC2)cc1`, the survival is 40% (active).
On to `Oc1c(C(c2ccccc2)N2CCN(Cc3ccccc3)CC2)sc2nc(-c3ccco3)nn12` (stereo not drawn), for which the survival was 37% (active).
Consider `Cc1cccc(C)c1NC(=O)C(c1ccccc1)N(Cc1ccco1)C(=O)Cn1nnc2ccccc21` (stereo not drawn), for which the survival is 74%.
As for `Cc1ccc(N2CC(c3nnc(NC(=O)c4ccco4)s3)CC2=O)cc1Cl` (stereo not drawn), the survival was 77%.
The same measure for `Cc1ccc(NC(=O)C2CCN(C(=O)c3cnn(-c4ccccc4)c3-n3cccc3)CC2)cc1`: 93%; for `CC(C)(C)C1CCc2onc(C(=O)Nc3sc4c(c3C(N)=O)CCCC4)c2C1` (stereo not drawn): 45% (active); for `Cc1ccc(NC(=O)CCNS(=O)(=O)c2ccc3c(c2)CCCC(=O)N3)cc1`: 77%.
For `CC(=O)Nc1nonc1-c1nnc(SCC(=O)Nc2ccc(C)c(Cl)c2)n1-c1ccccc1`, the survival was 49%.
As for `CN(C)c1ccc(Nc2ncnc3sc4c(c23)CCCC4)cc1`, the survival is 106%.
The value for `CCOC(=O)c1cc(-c2ccc(C)cc2)n(CC(=O)Nc2ccc(OC)c(Cl)c2)c1C` was 67%; that for `CCc1nnc(SCc2ccc(F)cc2Cl)c2cc3sccc3n12` was 80%; that for `COc1ccccc1CNC(=O)CCc1c(C)nc2cc(-c3ccc(Cl)cc3)nn2c1C` was 129%.
For the molecule `COC(=O)c1ccccc1NC(=O)c1cnc(Nc2ccc(OC)cc2)c2ccccc12`, the survival was 61%.
`Cc1nc(-c2ccccc2)sc1-c1ccc(SCC(=O)Nc2cccc(C(F)(F)F)c2)nn1`: the survival is 41%.
On to `CCOC(=O)CSc1nc2sc3c(c2c(=O)n1CC)CCCC3`, for which the survival was 58%.
With `COCCCNC(=O)Cn1c(=O)nc(-c2ccccc2)c2ccccc21`, the survival was 78%.
The same measure for `COc1ccc(-c2cc(-c3ccccc3)nc3c2COc2ccc(F)cc2-3)cc1`: 73%; for `CCCCn1c(=N)n(CCOc2ccccc2OC)c2ccccc21`: 56%; for `COC(=O)c1ccc(C(=O)OC)c(NC(=O)c2c(-c3ccccc3)noc2C)c1`: 147%.
For `Cc1ccc2onc(CC(=O)N3CCN(c4cccc(Cl)c4)CC3)c2c1`, the survival is 83%.
Turning to `CCOC(=O)c1c(C)oc2nc(C)nc(NCc3cccc(OC)c3)c12`, the survival is 72%.
In the case of `Cc1ccc(CNCc2c(C(=O)O)n(Cc3ccc(C)cc3)c3cc(C)ccc23)cc1`, the survival is 2% (active).
On to `Cc1ccc(NC(=O)CCS(=O)(=O)c2ccc3c(c2)oc(=O)n3C)c(Br)c1`, for which the survival was 80%.
For the molecule `COc1cc(NC(=O)Nc2cccc(-c3noc(C)n3)c2)cc(OC)c1OC`, the survival was 128%.
As for `CCN1CCN(c2cc(C)c3cc(NC(=O)c4cc(OC)c(OC)c(OC)c4)ccc3n2)CC1`, the survival is 78%.
Regarding `COc1ccc(CNc2oc(COc3cccc(C)c3)nc2C#N)cc1`, the survival was 40% (active).
`O=C1NC(=O)C2C3c4ccccc4C(c4ccccc43)C12` (stereo not drawn): the survival is 98%.
On to `Cc1ccc(-c2noc(-c3nnn(CC(=O)Nc4ccc(C)cc4Cl)c3N)n2)cc1`, for which the survival is 83%.
In the case of `Cc1ccc(NS(=O)(=O)c2c(C(=O)N3CCCCCC3)c(C)n(C)c2C)cc1F`, the survival is 83%.
Turning to `O=C(O)c1ccccc1NC(=O)N1c2ccccc2Sc2ccccc21`, the survival is 40% (active).
For the molecule `O=C(c1ccc(F)cc1)N1CCC(c2nc3ccccc3s2)CC1`, the survival is 76%.
The value for `CC1=CC(C)(C)N(C(=O)Cc2ccccc2)c2ccccc21` was 115%; that for `O=c1n(Cc2ccc(F)cc2Cl)c2ccccc2c2nc(-c3ccccc3)nn12` was 125%.
`Cc1ccc2nc(-c3ccc(C)c(NC(=O)Cc4ccccc4)c3)oc2c1`: the survival was 77%.
Regarding `O=C1N(c2ccccc2)C(=O)N(c2ccccc2)C2c3ccccc3C=CN12` (stereo not drawn), the survival is 100%.
Take `CCOC(=O)CSc1nc2c([nH]c3ccccc32)c(=O)n1-c1ccc(OCC)cc1`: the survival is 99%.
For `Cc1cccc(NC(=O)CSc2nnc(-c3cccs3)o2)c1`, the survival was 50%.
Regarding `COc1ccc(OC)c(-c2noc(N3CCN(c4cc(C)ccc4C)CC3)n2)c1`, the survival is 87%.
Regarding `Cc1ccccc1C(=O)Nc1nnc(S(=O)(=O)N(C)Cc2ccccc2)s1`, the survival was 75%.
As for `Cc1nnc(NC(=O)c2nc(S(=O)(=O)Cc3ccccc3)ncc2Cl)s1`, the survival was 48% (active).
On to `CCOc1ccc(C2c3c(-c4ccccc4O)n[nH]c3C(=O)N2Cc2cccnc2)cc1OC` (stereo not drawn), for which the survival was 90%.
The same measure for `Cc1ccccc1CSc1cn(CC(=O)N2CCCC2)c2ccccc12`: 58%.
Consider `Cc1ccccc1NC(=O)Nc1csc2c1CCCC2`, for which the survival was 29% (active).
As to `CCOC(=O)c1c(NC(=O)c2ccc(OC)cc2)sc2c1CCCCC2`, the survival is 2% (active).
For `CCc1ccc(NC(=O)Cn2c(=O)n(Cc3ccco3)c(=O)c3cccnc32)cc1`, the survival was 82%.
The value for `CC1CCCCN1CCCNC(=O)c1cc(Sc2ccc(Cl)cc2)nc2ccccc12` (stereo not drawn) was 94%; that for `CCN1/C(=C2/SC(=S)N(N)C2=O)Sc2ccccc21` was 77%.
With `CC(=O)c1ccc(NS(=O)(=O)c2cccc(S(=O)(=O)c3ccc(Cl)cc3)c2)cc1`, the survival was 124%.
For the molecule `CCOC(=O)c1ccc2c(c1)N(C(CC)C(=O)Nc1ccccc1OC)C(=O)c1ccccc1S2` (stereo not drawn), the survival was 101%.
Turning to `Cc1ccc(C)c(N2CCN(C(=O)CCn3c(=O)c4cccn4c4cccnc43)CC2)c1`, the survival is 58%.
As to `Cc1ccc2c(c1)-c1c(c(C(=O)NCCc3ccccc3)nn1C)CS2`, the survival is 37% (active).
The same measure for `CC(C)c1ncc(C(O)c2cccc3ccccc23)n1C` (stereo not drawn): 56% (active).
On to `CCC(C)NC(=O)Cn1c(=O)cc(-c2ccccc2)c2c(C)nn(C)c21` (stereo not drawn), for which the survival was 70%.
For the molecule `COc1ccc(NC(=O)c2cc(-c3ccccc3O)no2)cc1`, the survival is 69%.
With `COc1cccc(NC(=O)CN(C)S(=O)(=O)c2cccs2)c1`, the survival was 108%.
The value for `O=C(Nc1ccc(-n2nncc2-c2ccccc2)cc1)c1cccc(F)c1` was 129%.
Turning to `COc1ccc(Cc2nnc(C(=O)NCCCN3CCN(c4ccccc4F)CC3)o2)cc1OC`, the survival is 78%.
Take `CC(=O)Nc1ccc(S(=O)(=O)N2CCN(c3ccc(C)c(C)c3)CC2)cc1`: the survival was 94%.
For the molecule `Cc1cccc(NS(=O)(=O)c2nnc(NC(=O)C3CCCCC3)s2)c1`, the survival was 34% (active).
The same measure for `COc1ccc2c(C)c(CCC(=O)NCc3ccccc3Cl)c(=O)oc2c1C`: 63%.
The same measure for `Cc1nn(-c2ccccc2)c(Cl)c1C(N)=O`: 73%; for `CCOc1ccc(CCNc2nc3c(-c4ccc(C)cc4)nnn3c3ccccc23)cc1OCC`: 88%.
Consider `Cc1cc(C)n(CCc2nc3c4ccccc4nc(N4CCN(c5cccc(C)c5C)CC4)n3n2)n1`, for which the survival was 86%.
For the molecule `Cc1cc(C)cc(N(CC(=O)Nc2c(C)cc(C)cc2C)S(=O)(=O)c2c(C)nn(C)c2C)c1`, the survival was -5% (active).
As for `COC(=O)c1ccccc1NC(=O)Cc1noc2ccc(C)cc12`, the survival was 39% (active).
On to `Cc1ccc2c(=O)cc(C(=O)Nc3ccc(S(=O)(=O)N(C)c4ccccc4)cc3)oc2c1C`, for which the survival was 50% (active).
Regarding `COC(=O)C1(C)NC(c2ccccc2C)C2C(=O)N(C)C(=O)C21` (stereo not drawn), the survival was 54% (active).
The same measure for `CC(=O)c1ccccc1OCC(O)Cn1c(CO)nc2ccccc21` (stereo not drawn): 59%; for `O=C(CCS(=O)(=O)c1cccc2nonc12)Nc1cccc(F)c1`: 67%; for `COc1ccc(NC(=O)c2sc3nc(-c4ccc(OC)cc4)cc(C(F)(F)F)c3c2N)cc1`: 56%.
On to `COc1cc(CNCCCSc2nnnn2C)cc(Br)c1OC`, for which the survival was 81%.
Turning to `O=C(O)C1CSC(c2cccs2)N1` (stereo not drawn), the survival is 83%.
Turning to `CCC(C)(C)NC(=O)C(NS(=O)(=O)c1cccs1)c1ccccc1` (stereo not drawn), the survival was 84%.
In the case of `O=c1oc2ccccc2cc1-c1cn2cc(Cc3ccccc3F)sc2n1`, the survival is 49% (active).
Turning to `CCOc1ccc(C(=O)NCCn2cc(SCC(=O)Nc3ccccc3)c3ccccc32)cc1`, the survival is 71%.
For `Cc1ccc2oc(=O)c3cnn(CC(=O)N4CCN(c5ccc(F)cc5)CC4)c3c2c1`, the survival was 106%.
As for `O=C1CN(C(=O)COc2ccc(Cl)cc2Cl)C(c2ccccc2)c2cc(F)ccc2N1` (stereo not drawn), the survival was 88%.
Regarding `O=C(COc1ccc(Cl)cc1)Nc1ccc(-c2nc3ccccc3s2)c(O)c1`, the survival is 68%.
For the molecule `COc1ccc(OCC2CNC(=O)O2)cc1` (stereo not drawn), the survival was 61%.
Regarding `CCCCCn1c(=O)[nH]c2cc(C(=O)N3CCN(c4ccccc4)CC3)ccc2c1=O`, the survival is 68%.
